Measurements reported in the supplement of paper PMC6555819.

System: RXRa DBDmut IVT, anti-RXR (DBD mutation: RXRa K156A/R161A, NR concentration 90 nM)
Assay: PBM binding z-score (relative to random genomic background probes); higher = stronger binding; sequences stand for … in GC…GCGATTGACAGCGTAGAATGAAGG
Method in brief: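 The probes on custom Agilent 4×180K protein-binding microarrays were double-stranded, with 34-nt variable regions bearing direct-repeat seeds, single-nucleotide variants, half-site ablations and random human genomic background sequences. Incubation lasted 1 h with ligand-free nuclear receptor dimers in PBS pH 7.4, 2% milk, 0.02% Triton X-100, 1 mM DTT, 0.2 mg/mL BSA and 0.4 mg/ml salmon testes DNA. Antibodies against each partner (one per run) detected bound dimers, and fluorescence scans were regression-normalized. Binding z-scores take the random background probes as reference.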

Sequence	PBM binding z-score
AGTCAAAGTTCATCCAGGTAACGTAAGATATGCT	4.61
CCGACTGGGGCTGAAAGGTTACCATACCATCCGG	-0.859
GCGACTGGGGCATCAGCACGTTACCATAACTTAA	0.239
ATATGTAGGTTATCGGGTCATTCCGTTTGCGCAT	1.67
CGTCAAAGTTCAGCTAAGGTAACGTAAAGCACGC	3.46
CCTACTGGGCCATCAGGTCATTGAAATCAACGTT	0.155
CCTCGGAGGACAACAGGAGGTCAGAGCAGCCAGA	-0.0172
CCGACTGCGGCAAAGGTTACCATACTCAGTACGA	0.531
TGATATAGGTAATACAGGTGAAAGTCGGCATCTA	-0.27
CGTCCAAGGTGAGCAGGTCAGTGAAAGCGACGTG	-0.254
CCTACTGGGCCAAAAAAGTCATTGATGCCGATAA	-0.134
GCAGACAGGTGAAAGGCAGGTAACTCAGGGTGGC	-0.432
CCAGACAGGTGAGAAGGTAGCTCAGCCTCGATTA	-0.104
CGTCCAAGGTCAGAGAGGTCAGTTAATGCCGAGT	3.83
ATCGAAAGGTCGAGGTGAGTACAGAGAAAGGGAA	0.83
GCATATAGGTAATACAAGGAGAAAGTCCGATTGT	0.562
TCGTGTAGATCAAAGGTTAAGAAAGCCGAAGCCT	0.608
CTCGAAAGGTTGGTTGAGGTGAGTATACGGATAA	0.251
CAAACTAGGTCAAGGTCGAAGTCGGTTTGTGCCA	2.45
ATATGTAGGTTGGCTGGGGTCATTCAGACTAGGC	1.81
TCTTGTAGATCATCAGGTTAAGAAAGCTGGCCAA	0.859
CGTCCAAGGTCAAAGGTTAGTGAAGAGATGACGG	3.99
